This passage reports growth results from PubChem BioAssay (NCI).

Structures are written as SMILES. Compounds without any hit were thinned out: in the full panel of roughly 83,000, 20% have a hit.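 Negative percent growth values reflect cell death: -40 means 40% of the cells present at the start died, and -100 means all died.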 Values without a mark were called inactive. Active and inactive are the calls of the source. Rule for the calls: active = growth percent below 10; inactive = the rest.

Test systems include SR leukemia; RPMI-8226 leukemia; OVCAR-8 ovarian; OVCAR-5 ovarian; OVCAR-4 ovarian; SK-OV-3 ovarian; IGROV1 ovarian; OVCAR-3 ovarian; HS 578T breast; NCI/ADR-RES ovarian.
Common to all, as to assay: NCI-60 one-dose screen, 48 h (100 = growth as untreated, 0 = no growth, -100 = all killed)
What all share (details): 10 µM unless noted

Consider `C#CCOc1cccc(/C(N)=N/C(N)=N/c2nc3ccccc3s2)c1`, for which the growth was 34.5% with SR leukemia; 83.2% in the experiment on RPMI-8226 leukemia; 67.9% with OVCAR-8 ovarian; 111% in the experiment with OVCAR-5 ovarian; 102% in the experiment with OVCAR-4 ovarian; 133% in the experiment on SK-OV-3 ovarian. Besides, the growth was 65.7% in the experiment on IGROV1 ovarian, 104% in the experiment on OVCAR-3 ovarian, 108% in the experiment with HS 578T breast and 59.1% in the experiment with NCI/ADR-RES ovarian.

With `CC1(C)CC[C@]2(C(=O)NCCCCCCN(CCCN)CCCN)CC[C@]3(C)C(=CC[C@@H]4[C@@]5(C)CC[C@H](O)C(C)(C)[C@@H]5CC[C@]43C)[C@@H]2C1`, the growth with SR leukemia was 87.2%; in the experiment with RPMI-8226 leukemia, 100%; in the experiment with OVCAR-8 ovarian, 99%; in the experiment with OVCAR-5 ovarian, 96.8%; in the experiment on OVCAR-4 ovarian it was 109%; with SK-OV-3 ovarian it was 114%. In addition, the growth was 101% in the experiment with IGROV1 ovarian, 106% with OVCAR-3 ovarian, 110% in the experiment with HS 578T breast and 98.8% with NCI/ADR-RES ovarian.

Turning to `Cc1ccc(C(=O)Nc2ccc(CNCCN3CCNCC3)c(C(F)(F)F)c2)cc1C#Cc1cnc2cccnn12`, the growth is -39.4% (active) in the experiment with SR leukemia; -23.3% (active) in the experiment with RPMI-8226 leukemia; 2.74% (active) with OVCAR-8 ovarian; 51.8% with OVCAR-5 ovarian; -23% (active) in the experiment on OVCAR-4 ovarian; 114% in the experiment with SK-OV-3 ovarian. Besides, the growth in the experiment with IGROV1 ovarian is 11.8%; with OVCAR-3 ovarian, -20.5% (active); with HS 578T breast, 36.6%; in the experiment on NCI/ADR-RES ovarian it was 71.6%.

`O=C(/C=C/Nc1ccc(S(=O)(=O)Nc2ncccn2)cc1)c1ccc(N=Cc2c(O)[nH]c3ccccc23)cc1`: the growth in the experiment with SR leukemia was 82.1%; with RPMI-8226 leukemia it was 86.4%; in the experiment with OVCAR-8 ovarian it was 101%; with OVCAR-5 ovarian it was 115%; in the experiment with OVCAR-4 ovarian, 106%; with SK-OV-3 ovarian it was 109%. Further, the growth in the experiment with IGROV1 ovarian is 118%; in the experiment on OVCAR-3 ovarian, 137%; in the experiment on HS 578T breast, 105%; in the experiment with NCI/ADR-RES ovarian it was 110%.

For `C[C@H]1OCC2(CCN(c3cnc(C(=O)Nc4cc(F)cc5cccnc45)cn3)CC2)[C@H]1N`, the growth is -0.453% (active) in the experiment on SR leukemia; 42.1% in the experiment with RPMI-8226 leukemia; 77.6% with OVCAR-8 ovarian; 74.3% with OVCAR-5 ovarian; 10.5% in the experiment on OVCAR-4 ovarian; 98.8% with SK-OV-3 ovarian. Also, the growth in the experiment on IGROV1 ovarian was 20.1%; in the experiment with OVCAR-3 ovarian, 19.5%; in the experiment on HS 578T breast, 60.8%; with NCI/ADR-RES ovarian, 72.2%.

Turning to `Cc1ccc2c(n1)C(=O)C(Cl)=C(Nc1ccc(C)c(C)c1)C2=O`, the growth in the experiment on SR leukemia was 28.1%; in the experiment with RPMI-8226 leukemia it was 11.1%; in the experiment on OVCAR-8 ovarian, 67.2%; in the experiment on OVCAR-5 ovarian it was 91.6%; in the experiment on OVCAR-4 ovarian, -29% (active); in the experiment with SK-OV-3 ovarian it was 99.1%. Moreover, the growth in the experiment on IGROV1 ovarian is -45.5% (active); in the experiment on OVCAR-3 ovarian it was -21.4% (active); in the experiment on HS 578T breast it was 32.8%; in the experiment on NCI/ADR-RES ovarian it was 63.1%.

As for `C#CCN(C)CCCOc1ccc(NC(=O)CCCCCCCCC(=O)NO)cc1Cl`, the growth in the experiment on SR leukemia was 32.7%; in the experiment with RPMI-8226 leukemia, 40.2%; with OVCAR-8 ovarian, 53.4%; in the experiment on OVCAR-5 ovarian, 68.8%; in the experiment on OVCAR-4 ovarian, 74.3%; with SK-OV-3 ovarian it was 84.8%. For the same molecule, the growth is 71.5% in the experiment with IGROV1 ovarian, 73.7% in the experiment with OVCAR-3 ovarian, 70.3% in the experiment with HS 578T breast and 82.7% in the experiment on NCI/ADR-RES ovarian.

Turning to `C[C@H](Nc1ncnc2ccc(-c3cnc(Cl)c(NS(C)(=O)=O)c3)cc12)c1ccccc1`, the growth is -20.1% (active) with SR leukemia; -7.72% (active) in the experiment with RPMI-8226 leukemia; -26.3% (active) with OVCAR-8 ovarian; -14.9% (active) in the experiment on OVCAR-5 ovarian; 0.576% (active) in the experiment on OVCAR-4 ovarian; -65.5% (active) in the experiment with SK-OV-3 ovarian. Moreover, the growth is -28.8% (active) in the experiment on IGROV1 ovarian, -65.9% (active) with OVCAR-3 ovarian, -20% (active) with HS 578T breast and 7.69% (active) in the experiment with NCI/ADR-RES ovarian.

For `CN(C)CCCOc1ccc(C(=C(c2ccccc2)C2CCCC2)c2ccc(OCCCN(C)C)cc2)cc1`, the growth was -37% (active) with SR leukemia; -32.1% (active) in the experiment on RPMI-8226 leukemia; -84.2% (active) in the experiment with OVCAR-8 ovarian; -92.9% (active) in the experiment on OVCAR-5 ovarian; -89.4% (active) in the experiment with OVCAR-4 ovarian; -86.4% (active) with SK-OV-3 ovarian. The growth in the experiment with IGROV1 ovarian was -84.7% (active); with OVCAR-3 ovarian, -91.7% (active); in the experiment with HS 578T breast, -60.7% (active); in the experiment with NCI/ADR-RES ovarian, -80% (active).

In the case of `Cn1ncc2c(C(=O)c3ccc(F)cc3)nc(C(C)(C)C)nc21`, the growth in the experiment with SR leukemia is 102%; with RPMI-8226 leukemia, 100%; in the experiment with OVCAR-8 ovarian, 105%; with OVCAR-5 ovarian it was 98.2%; with OVCAR-4 ovarian it was 107%; with SK-OV-3 ovarian it was 112%. Also, the growth in the experiment with IGROV1 ovarian was 103%; in the experiment on OVCAR-3 ovarian it was 98.6%; with HS 578T breast, 96.5%; in the experiment on NCI/ADR-RES ovarian it was 107%.

As for `COc1cccc2c1[C@H](OC)[C@]13O[C@@]1(C2=O)[C@H](O)[C@H](C)[C@@](O)(C(=O)[C@@H]1O[C@H]1C)[C@@H]3O`, the growth with SR leukemia is -30% (active); in the experiment on RPMI-8226 leukemia, -27.5% (active); in the experiment with OVCAR-8 ovarian it was -13.2% (active); with OVCAR-5 ovarian, 6.04% (active); in the experiment on OVCAR-4 ovarian, -13.3% (active); with SK-OV-3 ovarian it was -10.4% (active). Moreover, the growth was 7.69% (active) in the experiment with IGROV1 ovarian, -34.6% (active) in the experiment on OVCAR-3 ovarian, -30% (active) in the experiment with HS 578T breast and -23% (active) in the experiment on NCI/ADR-RES ovarian.

For the molecule `CCOC(=O)c1cnc2c(-c3ccc(Cl)c(Cl)c3)cnn2c1`, the growth is 23.1% in the experiment with SR leukemia; 87.7% with RPMI-8226 leukemia; 93.6% in the experiment on OVCAR-8 ovarian; 99.8% in the experiment on OVCAR-5 ovarian; 98.8% in the experiment on OVCAR-4 ovarian; 90.8% in the experiment with SK-OV-3 ovarian. The growth with IGROV1 ovarian was 79.1%; in the experiment with OVCAR-3 ovarian, 70.8%; with HS 578T breast, 82.6%; in the experiment on NCI/ADR-RES ovarian, 58.5%.

For the molecule `Cn1cc(C2=C(c3coc4cc(Br)ccc34)C(=O)NC2=O)c2ccccc21`, the growth is 29.5% in the experiment with SR leukemia; 98.9% in the experiment with RPMI-8226 leukemia; 87.2% in the experiment on OVCAR-8 ovarian; 113% in the experiment on OVCAR-5 ovarian; 100% in the experiment with OVCAR-4 ovarian; 53.5% with SK-OV-3 ovarian. Further, the growth in the experiment on IGROV1 ovarian was 64.7%; with OVCAR-3 ovarian it was 72.7%; in the experiment on HS 578T breast it was 52.8%; in the experiment with NCI/ADR-RES ovarian, 59.2%.
